Only some compounds are listed: those with a hit (about 2.4% of all), similar ones and a draw of the others.
ELG1 DNA repair: ELG1-dependent DNA repair inhibition; Potency, µM (top dose mostly 46.1 µM), actives largely listed as inhibitors; actives 2.3% (n = 330,000); AID 504467; HEK293T ELG1-luciferase reporter, luminescence, 16 h; DNA damage induced by 5-fluorouridine; further: nearly all actives have a fitted effect of over 55% in size
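Quantitative HTS, concentration-response format. 2,000 cells/well co-treated with 5-fluorouridine and compound, 16 hr in 5% CO2 at 37 °C; ONE-Glo luminescence read after 30 min.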
Tb PFK inh: T. brucei PFK enzyme inhibition; O15648; actives 0.17% (n = 330,000); AID 485367; Potency, µM (titrated, usually from 57.5 µM), hits mostly inhibitors; T. brucei PFK, ADP-Glo luminescence; further: nearly all actives have a fitted effect of over 60% in size
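1.25 nM PFK with 0.5 mM F6P and 0.1 mM ATP in 0.1 M TEA pH 8.0, 5 mM MgCl2, incubated 45 min at room temperature; ADP measured by ADP-Glo luminescence; compounds titrated up to 57 uM.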
Rango complex inh: Rango-importin beta binding inhibition. AID 540263. Rango CFP/YFP FRET sensor + importin beta, 45 min. Potency, µM (series often up to 92.2 µM). Q14974. actives 0.031% (n = 340,000); calls by dose curve; further: nearly all actives have a fitted effect of over 15% in size
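FRET biosensor (snurportin 1 IBB flanked by EYFP and cerulean), 50 nM, with compound 5 min, then 0.125 microM importin beta in PBS, 1 mM DTT, 0.02% Tween-20, 0.1% BSA. CFP/YFP ratio read after 45 min at room temperature; pre-read flags interference.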
PKM2 act: PKM2 (human) enzyme activation. purified PKM2, Kinase-Glo ATP luminescence, activation; response scale: 0% is enzyme alone, no compound. Potency, µM (highest dose often 57.5 µM), actives largely listed as activators. actives 0.34% (n = 260,000); further: nearly all actives have a fitted effect of over 55% in size
Target sequence (P14618 whole entry, looked up): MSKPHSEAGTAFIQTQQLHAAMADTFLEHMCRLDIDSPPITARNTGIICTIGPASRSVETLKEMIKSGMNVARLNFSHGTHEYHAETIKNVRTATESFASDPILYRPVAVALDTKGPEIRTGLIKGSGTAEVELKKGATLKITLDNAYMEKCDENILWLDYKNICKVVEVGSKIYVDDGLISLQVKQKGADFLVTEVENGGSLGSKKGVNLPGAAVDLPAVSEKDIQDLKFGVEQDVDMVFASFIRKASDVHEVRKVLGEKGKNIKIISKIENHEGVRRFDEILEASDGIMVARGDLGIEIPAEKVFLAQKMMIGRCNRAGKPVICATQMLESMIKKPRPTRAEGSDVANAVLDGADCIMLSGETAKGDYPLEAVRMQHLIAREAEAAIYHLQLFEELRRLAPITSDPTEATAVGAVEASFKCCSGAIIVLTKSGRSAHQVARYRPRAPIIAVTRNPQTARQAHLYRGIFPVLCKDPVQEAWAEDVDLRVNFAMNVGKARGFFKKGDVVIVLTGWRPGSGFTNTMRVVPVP
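Purified hPK-M2 (>95%) run at intermediate activity with 0.1 mM ADP and 0.5 mM PEP in 50 mM imidazole pH 7.2, KCl, MgCl2; 1 h room temperature. ATP formed read by Kinase-Glo luminescence; normalized to uninhibited and no-enzyme controls.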
Rango dissoc inh: prevents RanGTP from dissociating the Rango-importin beta complex; actives 0.071% (n = 340,000); Biochemical FRET Rango-importin beta, RanGTP-induced dissociation; O95149+P62826; Potency, µM (highest dose often 46.1 µM); calls by dose curve; further: nearly all actives have a fitted effect of over 45% in size
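FRET read at 45 min, room temperature: inhibitors block the CFP/YFP signal rise when RanGTP (0.6 uM Ran, 2 mM GTP, 0.2 uM RCC1) frees Rango (0.1 uM) from importin beta (0.25 uM). Pre-read after 5 min compound exposure flags interference.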
PGK inhibitor: blocks T. brucei phosphoglycerate kinase. PGK/GAPDH coupled, Kinase-Glo luminescence, 60 min. actives 0.043% (n = 380,000). Potency, µM (top dose mostly 57.5 µM), hits mostly inhibitors; further: nearly all actives have a fitted effect of over 60% in size
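Luminescent ATP detection (Kinase-Glo Plus) follows a 60-minute room-temperature incubation, with wells lacking PGK as controls. Buffer: 100 mM TEA (pH 7.6), 5 mM MgCl2, 0.01% Tween-20. Coupling enzyme GAPDH (100 nM final) supplies unstable 1,3-BPG in-well.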
Each line names hits and unclear results; the compound was inactive in the other large screens; ! = not active in a repeat. Unless noted, the call rests on the fitted dose curve; in most records, active means well fitted curve in the direction sought with a large enough effect; inconclusive means small, poorly fitted or top-dose-only effect, or another doubt; inactive means no such curve, though single readings can be large; an effect the other way counts as inactive or inconclusive.

Cc1cc(-c2ccccc2)nc(N(C)N)c1S(C)(=O)=O	none
O=C(CCCN1C(=O)c2cccc3cccc(c23)C1=O)N1CCN(c2ccc(F)cc2)CC1	ELG1 DNA repair inconclusive
Cn1c(=O)oc2cc(S(=O)(=O)Nc3ccc(O)cc3)ccc21	PKM2 act 8.9µM
COc1ccc(C(=O)N2CCc3cc(OC)c(OC)cc3C2c2ccc(OC)c(OC)c2)cc1 (stereo not given)	none (no result: PKM2 act)
COc1ccc(NS(=O)(=O)c2ccc3c(c2)[C@H]2C=CC[C@H]2[C@@H](c2ccc(C(=O)O)cc2)N3)cc1	ELG1 DNA repair inconclusive, Rango complex inh inconclusive, PGK inhibitor 28µM! (no result: PKM2 act)
O=C(Nc1ccc(Br)cc1)c1cccc(N2C(=O)C3C4CCC(C4)C3C2=O)c1 (stereo not given)	ELG1 DNA repair 16µM
CCCCn1c(SCn2nnc3ccccc3c2=O)nc2cc(S(N)(=O)=O)ccc21	ELG1 DNA repair inconclusive
COc1ccc(CNS(=O)(=O)NCc2ccc(C)cc2)cc1OC	ELG1 DNA repair 20.6µM
CC(=O)c1cccc(N=c2scc(-c3ccc(S(=O)(=O)N4CCOCC4)cc3)n2CCO)c1	ELG1 DNA repair inconclusive
OCC[C@H]1C[C@H](O)[C@@H](O)[C@@]2(CCCc3ccccc3O2)O1	none (no result: PKM2 act)
Nc1nnc(SCC(=O)Nc2cccc(S(=O)(=O)N3CCCCC3)c2)s1	none (no result: PKM2 act)
CCc1ccc(C(=O)OCC(=O)c2c(N)n(CC(C)C)c(=O)n(C)c2=O)cc1	ELG1 DNA repair 8.2µM
COC(C/C=C\[C@@H](O)COCc1ccccc1)OC	none
CCc1ccc(-n2c(=O)c3cccnc3n2CC(=O)Nc2cc(F)ccc2F)cc1	none (no result: ELG1 DNA repair, Tb PFK inh, Rango complex inh, PKM2 act, Rango dissoc inh)
CC(=O)/C(=C/c1ccccc1)C(=O)Nc1ccccc1C	none
CN1C(C)(C)CC(=NO)CC1(C)C	none (no result: ELG1 DNA repair, Tb PFK inh, PKM2 act)
CC(=O)Nc1nc(-c2ccccc2)nc(-c2ccccc2OC(C)=O)n1	ELG1 DNA repair 20.6µM (no result: PGK inhibitor)
Nc1ccc2nc(CCCCCCc3nc4ccc(N)cc4[nH]3)[nH]c2c1	PKM2 act 12.6µM
Cc1csc(=Nc2ccc(S(=O)(=O)N3CCOCC3)cc2)n1Cc1ccco1	ELG1 DNA repair 15µM, Rango dissoc inh inconclusive
COc1ccc(N=c2scc(-c3ccc(S(=O)(=O)N4CCOCC4)cc3)n2CCCO)cc1	ELG1 DNA repair 15µM (no result: Rango complex inh, Rango dissoc inh, PGK inhibitor)
O=C(NCCc1nc2ccccc2[nH]1)C1CCC(=O)N(CCc2cccc(F)c2)C1 (stereo not given)	none
Cc1ccc(S(C)(=O)=O)cc1C(=O)OCC(=O)N1CCCC1=O	none (no result: PKM2 act)
COc1ccc2[nH]c(=O)c(CN(CC3CCCO3)C(=O)Nc3ccc(F)cc3)cc2c1 (stereo not given)	ELG1 DNA repair 7.3µM
CN1C(=O)C(CCC(=O)O)NC1=S (stereo not given)	none
CN(Cc1cccc2cnccc12)C(=O)c1cc(COc2ccc(F)cc2Cl)on1	ELG1 DNA repair 21µM (no result: PKM2 act)
O=C(CSc1ccc2c(c1)OCCO2)NC(=O)NC1CCCC1	ELG1 DNA repair 0.73µM
COCC(=O)N(Cc1nc2sc(C)c(C)c2c(=O)[nH]1)C1CCCCC1	none
COc1ccc2c(c1)c1ncnc(N3CCN(Cc4ccc5c(c4)OCO5)CC3)c1n2C	ELG1 DNA repair 16µM (no result: Rango complex inh, Rango dissoc inh, PGK inhibitor)
Cc1nc(SCc2nc3ccccc3[nH]2)c2oc3ccccc3c2n1	ELG1 DNA repair 18µM
Cc1cccc2cc(CN(Cc3ccco3)C(=O)c3ccncc3)c(=O)[nH]c12	ELG1 DNA repair 11µM, PKM2 act inconclusive
O=C(CCl)N(c1ccccc1)c1ccccc1	ELG1 DNA repair 21µM
O=C(c1ccc(Cn2c(=O)[nH]c3ccccc3c2=O)cc1)N1CCN(c2ccc(Cl)cc2)CC1	ELG1 DNA repair 23µM
O=C(NCCc1c[nH]c2ccccc12)C(=O)NCC1OCCN1S(=O)(=O)c1ccccc1 (stereo not given)	none
COc1cc(/C=C/C(=O)c2ccc(C)cc2)ccc1OCC#N	ELG1 DNA repair inconclusive

Source: PubChem BioAssay
